Where “and” joins values, the source holds several entries; their conditions need not be identical. Equal entries are not always repeated. Calls of active or inactive are those of the source. How the source made its calls: active means hit-call score of the fitted dose curve at least 0.9, where 1 is the maximum; inactive means score below 0.9.

This test is described as follows: BSK_SAg_PBMCCytotoxicity: PBMC Cytotoxicity Assessment in the BioMAP Diversity Plus: SAg Assay (AID 2283093).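 Further: PBMC viability measured as Alamar Blue reduction fluorescence at 546/580 nm; fitted both ways against DMSO so a hit may be loss or gain of signal.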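 On AC50: PBMC superantigen activated with SEB plus TSST-1 one hour after compound addition.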 The conditions noted are these: primary human HUVEC with PBMC. The essentials:
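Alamar Blue reduction (6 h, ex/em 546/580 nm) read after 90 h culture of PBMC pre-dosed 1 h then stimulated with SEB plus TSST-1, 20 ng/mL each. Gain or loss of signal fitted relative to DMSO.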
What is called AC50 is the concentration giving half of the maximal activity seen. In the case of `CCCCc1oc2ccccc2c1C(=O)c1cc(I)c(OCCN(CC)CC)c(I)c1`, the AC50 was 8.86 µM (active).

As for `CCCCC(CC)C(=O)O` (stereo unspecified), the outcome was inactive.

`O=C(CCCN1CCC(O)(c2ccc(Cl)cc2)CC1)c1ccc(F)cc1`: the result was inactive.

Take `CCC(C)c1ccccc1O` (stereo unspecified): the result was inactive.

Consider `O=P(O)(O)CCC(F)(F)C(F)(F)C(F)(F)C(F)(F)C(F)(F)C(F)(F)C(F)(F)C(F)(F)F`, for which the outcome was inactive.

Turning to `CCCCCCCCCCCCCCCCCC[N+](C)(C)Cc1ccccc1`, the AC50 is 0.919 µM (active).

Turning to `CC(=O)Nc1ccc(O)cc1`, the result was inactive.

Turning to `CN(CCO)S(=O)(=O)C(F)(F)C(F)(F)C(F)(F)C(F)(F)C(F)(F)C(F)(F)C(F)(F)C(F)(F)F`, the outcome was inactive.

On to `OCC(F)(F)C(F)(F)C(F)(F)C(F)(F)C(F)(F)C(F)(F)C(F)(F)C(F)(F)C(F)(F)C(F)(F)C(F)(F)F`, for which the AC50 was 115 nM (active) and 64.1 nM (active).

Take `O=P(O)(O)CCC(F)(F)C(F)(F)C(F)(F)C(F)(F)C(F)(F)C(F)(F)F`: the result was inactive.

Take `O=C1c2ccc(O)c(O)c2C(=O)c2c(O)ccc(O)c21`: the result was inactive.

On to `O=C(O)CCC(F)(F)C(F)(F)C(F)(F)C(F)(F)C(F)(F)C(F)(F)F`, for which the outcome was inactive.

As to `C[C@]12CC[C@@H]3c4ccc(O)cc4CC[C@H]3[C@@H]1C[C@@H](O)[C@@H]2O`, the result was inactive.

On to `OCCN1CN(CCO)CN(CCO)C1`, for which the AC50 was 27 µM (active).

As for `CC1=NN(c2ccccc2)C(=O)C1`, the outcome was inactive.

Take `Oc1cc2ccccc2cc1O`: the result was inactive.

On to `OCC(CO)(CBr)CBr`, for which the outcome was inactive.

`O=C(CC(=O)C(F)(F)C(F)(F)C(F)(F)F)c1cccs1`: the AC50 was 44.8 µM (active) and 43.6 µM (active).

For `O=S(=O)(O)C(F)(F)C(F)(F)C(F)(F)C(F)(F)C(F)(F)C(F)(F)C(F)(F)C(F)(F)C(F)(F)C(F)(F)F`, the result was inactive.

`CCOC(=O)CN[C@@H](C(=O)N1CC[C@H]1C(=O)NCc1ccc(/C(N)=N/O)cc1)C1CCCCC1`: the result was inactive.

As for `CN(C)c1ccc(C(=C2C=CC(=[N+](C)C)C=C2)c2ccccc2)cc1`, the AC50 was 0.481 µM (active).

For the molecule `CCCCCc1ccc(O)cc1`, the AC50 is 13.5 µM (active).

With `CN(Cc1cnc2nc(N)nc(N)c2n1)c1ccc(C(=O)N[C@@H](CCC(=O)O)C(=O)O)cc1`, the outcome was inactive.

Regarding `CCCCCCCCCCCCCCC`, the result was inactive.

For `CN(C)CCOC(c1ccccc1)c1ccccc1`, the outcome was inactive.

As to `Cc1ccc(C(=O)c2ccccc2)cc1`, the result was inactive.
